# Laboratory results as given in ChEMBL document CHEMBL5724796, “Tm Shift (DSF) assay results for EUbOPEN Chemogenomics Library” (2024).
# Residues, ends and D or L forms follow the SMILES beside them.
# Experiments:
# Settings in all cases: Compound concentration 20.0 uM
# [1] = target: Tyrosine-protein kinase ABL1 (Homo sapiens) (UniProt P00519)
# [2] = target: Bromodomain-containing protein 4 (Homo sapiens) (UniProt O60885)
# [3] = target: Cyclin-dependent kinase 2 (Homo sapiens) (UniProt P24941)
# [4] = target: Casein kinase I isoform delta (Homo sapiens) (UniProt P48730)
# [5] = target: Glycogen synthase kinase-3 beta (Homo sapiens) (UniProt P49841)
# [6] = target: Mitogen-activated protein kinase 1 (Homo sapiens) (UniProt P28482)
# [7] = target: T1, Aurora kinase A (Homo sapiens) (UniProt O14965)
# T1 sequence (whole entry): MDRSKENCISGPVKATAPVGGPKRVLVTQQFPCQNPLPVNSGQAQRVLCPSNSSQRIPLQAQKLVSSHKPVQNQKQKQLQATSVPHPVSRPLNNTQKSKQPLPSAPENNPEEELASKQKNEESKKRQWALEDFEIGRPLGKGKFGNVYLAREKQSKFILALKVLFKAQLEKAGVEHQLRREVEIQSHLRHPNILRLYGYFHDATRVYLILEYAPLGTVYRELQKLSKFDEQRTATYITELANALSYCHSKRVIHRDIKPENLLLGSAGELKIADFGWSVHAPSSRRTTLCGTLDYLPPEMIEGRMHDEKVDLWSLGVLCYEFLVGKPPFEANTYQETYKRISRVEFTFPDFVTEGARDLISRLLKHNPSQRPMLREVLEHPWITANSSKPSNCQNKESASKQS
# [8] = target: T2, Transcription intermediary factor 1-alpha (Homo sapiens) (UniProt O15164)
# T2 sequence (whole entry): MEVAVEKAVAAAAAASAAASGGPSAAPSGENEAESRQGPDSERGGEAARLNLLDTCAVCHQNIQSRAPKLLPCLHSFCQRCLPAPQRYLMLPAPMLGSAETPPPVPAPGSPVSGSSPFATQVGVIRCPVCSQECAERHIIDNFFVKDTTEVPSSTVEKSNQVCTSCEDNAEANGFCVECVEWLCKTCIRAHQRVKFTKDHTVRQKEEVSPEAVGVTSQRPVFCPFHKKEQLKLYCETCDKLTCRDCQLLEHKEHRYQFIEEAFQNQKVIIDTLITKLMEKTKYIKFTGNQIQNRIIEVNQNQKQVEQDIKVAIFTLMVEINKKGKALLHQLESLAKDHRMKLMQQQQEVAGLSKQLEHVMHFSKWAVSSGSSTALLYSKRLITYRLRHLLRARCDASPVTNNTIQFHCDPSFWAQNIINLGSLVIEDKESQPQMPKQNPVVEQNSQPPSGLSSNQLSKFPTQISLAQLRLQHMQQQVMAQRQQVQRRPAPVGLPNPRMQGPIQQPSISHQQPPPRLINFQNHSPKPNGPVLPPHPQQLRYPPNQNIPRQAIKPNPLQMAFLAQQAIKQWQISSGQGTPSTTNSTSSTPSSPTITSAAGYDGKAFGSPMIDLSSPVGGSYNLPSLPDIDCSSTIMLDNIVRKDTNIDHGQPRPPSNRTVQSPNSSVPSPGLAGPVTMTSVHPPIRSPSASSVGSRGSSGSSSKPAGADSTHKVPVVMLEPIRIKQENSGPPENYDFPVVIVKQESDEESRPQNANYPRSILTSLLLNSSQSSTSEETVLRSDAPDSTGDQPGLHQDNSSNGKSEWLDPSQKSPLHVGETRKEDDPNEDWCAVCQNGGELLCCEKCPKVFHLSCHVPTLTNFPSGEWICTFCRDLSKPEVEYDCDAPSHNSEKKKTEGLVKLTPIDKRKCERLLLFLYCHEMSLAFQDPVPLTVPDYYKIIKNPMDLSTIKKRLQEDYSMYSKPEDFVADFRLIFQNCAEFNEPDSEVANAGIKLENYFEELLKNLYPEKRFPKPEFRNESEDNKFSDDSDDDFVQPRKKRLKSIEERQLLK
# Sequence of Glycogen synthase kinase-3 beta (Homo sapiens) (P49841 whole entry, looked up): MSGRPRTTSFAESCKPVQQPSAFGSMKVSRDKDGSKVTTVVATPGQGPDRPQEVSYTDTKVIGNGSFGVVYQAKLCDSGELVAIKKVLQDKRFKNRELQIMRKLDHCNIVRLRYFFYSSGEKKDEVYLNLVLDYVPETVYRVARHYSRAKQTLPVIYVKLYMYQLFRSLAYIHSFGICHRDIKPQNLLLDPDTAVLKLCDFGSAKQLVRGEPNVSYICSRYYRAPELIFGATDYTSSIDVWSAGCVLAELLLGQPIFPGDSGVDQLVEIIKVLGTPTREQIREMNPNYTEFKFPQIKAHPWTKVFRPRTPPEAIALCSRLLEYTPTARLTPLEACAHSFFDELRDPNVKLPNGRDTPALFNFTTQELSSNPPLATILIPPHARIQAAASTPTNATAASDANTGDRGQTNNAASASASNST
# Sequence of Casein kinase I isoform delta (Homo sapiens) (P48730 whole entry, looked up, canonical isoform): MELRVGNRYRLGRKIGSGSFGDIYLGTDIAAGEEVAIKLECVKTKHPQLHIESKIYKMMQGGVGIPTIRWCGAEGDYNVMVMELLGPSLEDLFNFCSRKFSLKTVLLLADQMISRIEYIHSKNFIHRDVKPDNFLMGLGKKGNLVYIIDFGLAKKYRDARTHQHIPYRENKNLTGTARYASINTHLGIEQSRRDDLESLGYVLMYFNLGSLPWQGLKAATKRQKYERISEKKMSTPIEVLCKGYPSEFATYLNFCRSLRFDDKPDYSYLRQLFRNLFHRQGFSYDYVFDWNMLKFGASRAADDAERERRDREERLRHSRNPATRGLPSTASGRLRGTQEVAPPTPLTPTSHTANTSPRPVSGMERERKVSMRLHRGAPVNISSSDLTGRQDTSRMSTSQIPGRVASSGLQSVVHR
# Sequence of Mitogen-activated protein kinase 1 (Homo sapiens) (P28482 whole entry): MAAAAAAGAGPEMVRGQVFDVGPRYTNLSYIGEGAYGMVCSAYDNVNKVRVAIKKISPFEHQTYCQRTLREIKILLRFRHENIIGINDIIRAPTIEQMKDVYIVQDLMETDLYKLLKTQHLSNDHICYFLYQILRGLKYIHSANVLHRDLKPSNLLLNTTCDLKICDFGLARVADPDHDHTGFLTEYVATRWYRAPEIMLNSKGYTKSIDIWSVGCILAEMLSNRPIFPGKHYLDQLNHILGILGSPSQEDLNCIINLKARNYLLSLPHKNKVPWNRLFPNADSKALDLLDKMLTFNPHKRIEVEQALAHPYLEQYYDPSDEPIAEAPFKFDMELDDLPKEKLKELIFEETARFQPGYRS
# Sequence of Tyrosine-protein kinase ABL1 (Homo sapiens) (P00519 whole entry): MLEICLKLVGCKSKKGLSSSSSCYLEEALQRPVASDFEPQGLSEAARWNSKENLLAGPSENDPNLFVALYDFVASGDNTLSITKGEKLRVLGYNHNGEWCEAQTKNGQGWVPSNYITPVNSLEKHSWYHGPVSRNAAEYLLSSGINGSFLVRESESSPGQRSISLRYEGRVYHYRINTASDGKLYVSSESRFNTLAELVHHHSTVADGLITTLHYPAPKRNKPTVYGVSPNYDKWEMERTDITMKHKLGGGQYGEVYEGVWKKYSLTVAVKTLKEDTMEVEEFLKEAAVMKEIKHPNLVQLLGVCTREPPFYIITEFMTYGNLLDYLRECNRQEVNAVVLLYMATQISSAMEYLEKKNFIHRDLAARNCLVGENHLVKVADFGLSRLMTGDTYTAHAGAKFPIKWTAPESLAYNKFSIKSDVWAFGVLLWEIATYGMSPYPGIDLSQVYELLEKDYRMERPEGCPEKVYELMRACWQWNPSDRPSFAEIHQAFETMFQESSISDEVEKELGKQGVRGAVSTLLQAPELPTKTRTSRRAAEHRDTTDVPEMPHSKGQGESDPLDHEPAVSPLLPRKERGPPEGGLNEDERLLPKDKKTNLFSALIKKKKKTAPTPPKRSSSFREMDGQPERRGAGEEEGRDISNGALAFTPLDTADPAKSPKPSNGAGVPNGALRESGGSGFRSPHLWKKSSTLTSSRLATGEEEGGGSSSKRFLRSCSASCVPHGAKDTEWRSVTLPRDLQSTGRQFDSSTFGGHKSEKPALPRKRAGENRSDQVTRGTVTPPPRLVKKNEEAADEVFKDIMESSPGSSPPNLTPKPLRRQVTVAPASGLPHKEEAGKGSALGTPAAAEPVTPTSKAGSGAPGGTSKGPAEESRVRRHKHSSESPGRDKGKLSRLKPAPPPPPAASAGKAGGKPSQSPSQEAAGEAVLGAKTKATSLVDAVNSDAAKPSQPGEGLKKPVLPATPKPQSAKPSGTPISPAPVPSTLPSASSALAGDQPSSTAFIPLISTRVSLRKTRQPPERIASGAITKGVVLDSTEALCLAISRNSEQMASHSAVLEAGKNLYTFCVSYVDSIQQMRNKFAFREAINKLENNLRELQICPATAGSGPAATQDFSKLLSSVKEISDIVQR
SMILES,ΔTm [1] [°C],ΔTm [2] [°C],ΔTm [3] [°C],ΔTm [4] [°C],ΔTm [5] [°C],ΔTm [6] [°C],ΔTm [7] [°C],ΔTm [8] [°C]
Cc1cc(C(=O)CN2CCCCC2)c(C)n1-c1ccc(Cl)cc1,-0.03,-2.43,0.02,-0.16,-0.07,0.08,-1.42,-0.41
COc1cc2c(NC3CCN(CC4CCCCC4)CC3)nc(N3CCCN(C(C)C)CC3)nc2cc1OCCCN1CCCCC1,0.33,-0.97,0.51,0.17,-0.33,-0.16,-0.14,-0.74
O=C(NO)C(c1ccc(-c2ncc(C(F)(F)F)cn2)cc1)c1ccccc1F (centres undefined),0.91,-2.36,0.08,0.69,-0.7,0.1,0.24,-0.84
COC1CCN(C(=O)c2cc(Cc3n[nH]c(=O)c4ccccc34)ccc2F)CC1,0.56,-2.02,0.16,-0.31,0.09,0.51,-2.39,-0.67
Nc1ccc(-c2cccs2)cc1NC(=O)c1ccc2nc(N3CCNCC3)ccc2c1,3.35,-2.49,1.41,0.14,0.38,-0.25,-0.39,-0.74
NC(=O)C(CCCN=C(N)CCl)NC(=O)c1ccccc1 (centres undefined),0.36,-3.15,0.18,-0.56,0.08,0.22,-2.39,1.03
CCc1c(C#N)c(S[C@@H](C(N)=O)c2ccccc2)nc(N(C)C)c1C#N,0.6,-2.37,0.24,-0.69,0.35,0.45,-2.54,0.58
NCCCOc1cc2ccccc2cc1C(=O)NCCOc1cc2ccccc2cc1C(=O)Nc1ccc(Cl)cc1O,0.27,-4.42,-1.85,0.11,-2.72,-1.61,-3.9,-0.59
O=C(O)CCNc1cc(N2CCc3ccccc3CC2)nc(-c2ccccn2)n1,0.06,0.28,-0.09,-0.34,0,-0.2,-1.3,0.15
O=c1cc(-c2ccc(O)cc2)oc2c(CN3CCN(Cc4cccs4)CC3)c(O)cc(O)c12,2.39,-1.3,1.5,-0.79,2.99,-1.64,3.95,2.2
O=C(c1ccc2[nH]ccc2c1)N1CCN(S(=O)(=O)c2ccc3[nH]c(=O)oc3c2)CC1,0.69,-2.8,-0.68,0.15,0,0.48,-1.69,-0.16
O=C1c2ccccc2C(=O)c2oc(-c3ccccc3)nc21,0.27,-2.65,0.44,-0.2,0.18,-0.09,-2.45,1.13
Cc1cc(-c2ccc3nc(C4CCOCC4)n(CCOC(F)(F)F)c3c2)cn(C)c1=O,0.26,10.3,0.15,0.13,-0.07,-0.47,-0.36,-0.3
CCCCN(Cc1ccc(C(=O)NO)cc1)C(=O)Nc1ccccc1,0.74,-1.81,0.54,0.26,-0.89,0.25,-0.07,-1.23
Cc1[nH]c2c(N3CCCCC3)c(-c3ccccc3)nn2c(=O)c1-c1ccc(O)cc1,-0.07,0.61,0.64,-0.07,-1.39,0.65,-0.41,-0.15
Nc1ncnc2c1ncn2[C@@H]1O[C@H](C(=O)N2CCN(CC(=O)Nc3cccc4c3CNC4=O)CC2)[C@@H](O)[C@H]1O,0.45,-1.31,-0.11,0.22,-0.59,0.31,-1.04,-0.61
CN(C)CC(c1ccc(O)cc1)C1(O)CCCCC1 (centres undefined),0.19,-2.16,0.04,-0.35,-1.41,0.1,-1.27,0.3
O=C(NO)c1cnc(NC2(c3ccccc3)CC2)nc1,-0.47,-1.48,0.47,0.23,-0.05,-0.3,-0.41,-1.75
O=[N+]([O-])c1ccc(CSc2ncnc3c2ncn3[C@@H]2O[C@H](CO)[C@@H](O)[C@H]2O)cc1,-0.08,-1.24,-0.1,-0.39,-0.67,0.1,-1.6,-0.18
NC(=O)c1cccc(NC(=O)CCC(=O)NCCc2cn(CCNS(=O)(=O)c3cccc(C(=O)O)c3)nn2)c1,0.47,-2.59,-0.69,0.02,-1.06,-1.68,-2.28,-0.11
NC(=O)C1CN(CCCCC(c2ccc(F)cc2)c2ccc(F)cc2)CCN1CC(=O)Nc1c(Cl)cc(N)cc1Cl (centres undefined),-3.72,-1.03,-3.44,-5.13,-5.78,-8.93,-8.05,4.39
O=C1C(=O)N(Cc2ccccc2)c2ccc(S(=O)(=O)N3CCC[C@H]3COc3ccc(C(F)(F)F)cc3)cc21,-0.46,-4.2,-0.42,0.54,-0.32,-0.63,-1.82,-1.21
CC[C@H](C)[C@H](NC(C)=O)C(=O)N[C@@H](CCC(=O)O)C(=O)N[C@H](C(=O)N[C@H](C=O)CC(=O)O)[C@@H](C)O (Ac-IETD-aldehyde),0.22,-2.51,-0.65,0.05,-1.72,-0.3,-1.5,-1.13
